Data: PubChem BioAssay (NCATS)
“And” between values parts separate entries of the source, which are not always exact repeats. Equal entries are not always repeated. Inconclusive results are not listed. A number with no mark means an inactive call. The source made the active and inactive calls. Calls come from the whole dose curve; as a rule, active = well fitted inhibition curve with a large enough effect; inconclusive = small, poorly fitted or top-dose-only effect; inactive = flat fitted curve, though single readings scatter.

Experiment: Primary qHTS for inhibitors of nuclear receptor binding SET domain protein 2 (NSD2) in an isogenic RCH-ACV NSD2 p.E1099K mutant (9B) (AID 1645876); note: nearly all actives have a fitted effect of over 70% in size
Conditions: RCH-ACV (leukaemia line) NSD2 E1099K (9B) viability, CellTiter-Glo, 72 h; series mostly up to 44.9 µM; activity change, negative = viability loss: at the top concentration
% is set by controls: 0 for no effect and ±100 for the full control effect; potency is the fitted concentration of half-maximal effect.

SMILES | Potency | activity change, negative = viability loss
COc1ccc([C@H]2OC[C@H]3O[C@@H](O[C@H]4[C@@H]2NC[C@@H]4O)[C@H](O)[C@H]3O)cc1 | 0.8 µM (active) | 
COC(=O)C[C@H]1[C@]2(C)C3=C(C)[C@H](c4ccoc4)C[C@H]3O[C@@H]2[C@H](O)C2[C@](C)(C(=O)OC)C=CC(=O)[C@@]21C (some centres not stated) |  | -15.9% [at 17.3 µM]
CN(C)CCn1cc(-c2ccc(F)cc2)c(-n2cccc2)n1 |  | -13.3%
Cc1nc(-c2cn3c(n2)-c2ccc(-c4cnn(C(C)(C)C(N)=O)c4)cc2OCC3)n(C(C)C)n1 | 7.3 nM (active) and 18.6 nM (active) | 
CC(C)C(C)C(O)C1CC23CC(=O)C4(O)C(=C2CCC3C1C)C=CC1(O)CC(O)CCC14C (configuration not stated) |  | -11.4% [at 17.3 µM]
O[C@@](Cc1ncc(CC2(C(F)(F)F)CC2)[nH]1)(c1ccc(-n2cccn2)cc1)C(F)(F)F | 23 µM (active) | 
C=C1/C(=C/C=C2\CCC[C@@]3(C)C2CCC3[C@H](C)/C=C/[C@@H](O)C2CC2)C[C@@H](O)C[C@@H]1O (some centres not stated) | 23 µM (active) | 
CC(C)c1ccc(NC(=O)Cn2cnc3c2c(=O)n(C)c(=O)n3C)cc1 |  | -27.7%
CS(=O)(=O)c1ccc(Oc2cc(F)cc(C#N)c2)c2c1[C@H](O)C(F)(F)C2 |  | -7.25%
C[C@@H]1COCCN1c1cc(=O)n2c(n1)N(Cc1cncc(Cl)c1)[C@H](C(F)(F)F)CC2 | 6.51 µM (active) | 
COc1cc(C(=O)O)ccc1NC(=O)C1NC(CC(C)(C)C)C(C#N)(c2ccc(Cl)cc2F)C1c1cccc(Cl)c1F (configuration not stated) |  | 4.28%
C=C[C@]1(C)C[C@H](O)[C@H]2C(=C)C(=O)O[C@@H]2[C@H]1C(=C)CO | 18.3 µM (active) | 
CO[C@H]1[C@@H](O)[C@H](O[C@H]2CC[C@@]3(C)C(CCC4C3CC[C@]35COC6(COC(=O)C6)C3CCC45O)C2)O[C@@H](C)[C@@H]1OC1OC(CO)C(OC2OC(CO)C(O)C(O)C2O)C(O)C1O (some centres not stated) | 3.88 µM (active) | 
C[C@H]1CC[C@@]2(OC1)O[C@H]1CC3C4CC[C@H]5C[C@@H](O)CC[C@]5(C)C4=CC(=O)[C@]3(C)[C@H]1[C@@H]2C (some centres not stated) |  | -8.47% [at 17.3 µM]
C[C@@]12C(=O)N(c3ccc(C(=O)Nc4cccc5cccnc45)cc3)C(=O)[C@@H]1[C@@H]1C=C[C@H]2C1 |  | -26.7%
CC(=O)NC(C(=O)O[C@H]1CCC(C)(C)[C@@H]2CC=C3C(=O)OCC3(O)[C@@]12C)C(C)C (some centres not stated) | 8.01 µM (active) | 

SMILES | Potency | activity change, negative = viability loss
O=C1c2ccc(Nc3ccc(F)cc3F)cc2CCc2ccc(OCC(O)CO)cc21 (configuration not stated) | 16.3 µM (active) | 
C=CC(C)(O)CC/C=C(/C)COC(=O)C(C)C1CCC(C)(C=C)O1 (configuration not stated) |  | -36.7%
COc1cc2c(cc1O)C1(Cc3ccc4c(c3C1O)OCO4)[N+](C)([O-])CC2 (configuration not stated) |  | -4.7%
CC(=O)N[C@H]1[C@H](O[C@H]2CC[C@@]3(C)C(CC[C@]4(C)C3CC=C3C5CC(C)(C)CC[C@]5(C(=O)O)C(O)C[C@]34C)C2(C)C)O[C@H](CO[C@@H]2O[C@H](C)[C@H](O)[C@H](O)[C@H]2O[C@@H]2OC[C@@H](O)[C@H](O)[C@H]2O)[C@@H](O)[C@@H]1O (some centres not stated) | 2.45 µM (active) | 
CC(C)(Cc1nc(-c2ccc(O)cn2)no1)C(=O)NC1=C(C(=O)O)CCCC1 |  | -23.4%
CCNC1(C(N)=O)CN(c2nc(C)nc3c(-c4ccc(Cl)cc4)c(-c4ccccc4Cl)nn23)C1 | 20.5 µM (active) | 
COc1cc(C(C)=O)c(OC)c2c1OC(C)(C)C=C2 |  | -5.95%
CC(C)(Cc1ccccc1)NCC(O)c1ccc(O)c(NS(C)(=O)=O)c1 (configuration not stated) |  | -28.6%
COc1cc(O)c2c(c1)C1OC1C[C@H](O)[C@H](O)C(=O)/C=C\C[C@H](C)OC2=O (some centres not stated) | 3.25 µM (active) | 
Cn1cc(C2=C(c3coc4ccccc34)C(=O)NC2=O)c2cc(Br)ccc21 | 18.4 µM (active) | 
C/C=C(\C)C(=O)O[C@H]1C[C@](C)(O)[C@H]2CC=C(C)[C@H]2[C@@H]2OC(=O)[C@H](C)[C@H]21 |  | -33.9%
C/C=C(/C)C(=O)O[C@@H]1C[C@@H](OC(=O)CC(C)C)C2(C)C3C(=O)C=C(C)C2C3C1(C)C (some centres not stated) |  | -26.3% [at 17.3 µM]
C/C(=C\Cc1c(O)c(Cl)c(C)c(C=O)c1O)CC/C=C(\C)[C@H]1CC(=O)C(C)(C)O1 | 2.52 µM (active) | 
N#Cc1cc(C2=Nc3ccc(Br)cc3NC(=O)C2)ccn1 |  | -23.5%
C=C(C)C1=C[C@@]2(C)C(=CC1=O)CC[C@@H](O)[C@@H]2C |  | -23.4%
Cc1cc(CS(=O)(=O)c2ccccc2)cc(OCc2ccc(CN3CCCC3CO)cc2)c1 (configuration not stated) | 14.5 µM (active) | 
